# Laboratory results from PubChem BioAssay AID1159580 (chemical genetic matrix, 2015).
# Among all 5,500 compounds or so, about 2,000 (36%) were called active. Not shown: some 18% with an inconclusive outcome. The list shows a part of the results. A number with no mark means an inactive call. Cut-off read from the data, not from the text of the source: active = normalized growth mostly below about 0.91 (no sharp cut-off); inconclusive = no clear call, values can overlap the other calls; inactive = mostly above about 0.92.
# Experiment: chemical genetic growth profiling, strain panel (AID 1159580);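 note: tested at 20 µM; growth read once vehicle control cultures reached saturation at 30 °C; 1 = growth at the plate median or of vehicle wells; lower values mean less growth of the strain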
# Details: S. cerevisiae deletion strains, growth OD
structure (smiles),measurement,setting,value
NCCCCCCCCCCN,normalized growth,"locus YAL040C, strain CLN3, active compounds read low",1.01
same,normalized growth,"locus YCL061C, strain MRC1 (second series), active compounds read low",1.01
same,normalized growth,"locus YDR150W, strain NUM1, active compounds read low",1.01
same,normalized growth,"locus YDR363W, strain ESC2, active compounds read low",1.03
same,normalized growth,"locus YER002W, strain NOP16, active compounds read low",1.01
same,normalized growth,"locus YNL175C, strain NOP13, active compounds read low",1.01
same,normalized growth,"locus YNL197C, strain WHI3, active compounds read low",1
same,normalized growth,"locus YNL224C, strain SQS1, active compounds read low",1
same,normalized growth,"locus YOR083W, strain WHI5 (second series), active compounds read low",1.02
same,normalized growth,"locus YPL241C, strain CIN2, active compounds read low",1.01
C/C(=N/OC(=O)Nc1ccc(Cl)cc1)c1ccc2c(c1)CCO2,normalized growth,"locus YAR019C, strain CDC15, active compounds read low",0.946
same,normalized growth,"locus YBL105C, strain PKC1, active compounds read low",0.95
same,normalized growth,"locus YBR135W, strain CKS1, active compounds read low",0.954
same,normalized growth,"locus YBR136W, strain MEC1, active compounds read low",0.95
same,normalized growth,"locus YBR160W, strain CDC28, active compounds read low",0.943
same,normalized growth,"locus YDL017W, strain CDC7, active compounds read low",0.947
same,normalized growth,"locus YDL028C, strain MPS1, active compounds read low",0.955
same,normalized growth,"locus YDL101C, strain DUN1, active compounds read low",0.948
same,normalized growth,"locus YDL108W, strain KIN28, active compounds read low",0.966
same,normalized growth,"locus YDL132W, strain cdc53, active compounds read low",0.935
same,normalized growth,"locus YDL214C, strain PRR2, active compounds read low",0.868
same,normalized growth,"locus YDR052C, strain DBF4, active compounds read low",0.957
same,normalized growth,"locus YDR054C, strain cdc34, active compounds read low",0.93
same,normalized growth,"locus YDR226W, strain ADK1, active compounds read low",0.949
same,normalized growth,"locus YDR477W, strain SNF1, active compounds read low",0.853
same,normalized growth,"locus YER123W, strain YCK3, active compounds read low",0.858
same,normalized growth,"locus YER133W, strain GLC7, active compounds read low",0.837
same,normalized growth,"locus YFL009W, strain cdc4, active compounds read low",0.949
same,normalized growth,"locus YFL029C, strain CAK1, active compounds read low",0.939
same,normalized growth,"locus YFR003C, strain YPI1, active compounds read low",0.959
same,normalized growth,"locus YFR019W, strain FAB1, active compounds read low",0.93
same,normalized growth,"locus YFR028C, strain CDC14, active compounds read low",0.953
same,normalized growth,"locus YGR040W, strain KSS1, active compounds read low",0.835
same,normalized growth,"locus YGR052W, strain FMP48, active compounds read low",0.908
same,normalized growth,"locus YGR092W, strain DBF2, active compounds read low",0.599
same,normalized growth,"locus YHR030C, strain SLT2, active compounds read low",0.607 (active)
same,normalized growth,"locus YHR079C, strain IRE1, active compounds read low",0.775
same,normalized growth,"locus YHR082C, strain KSP1, active compounds read low",0.838
same,normalized growth,"locus YHR205W, strain SCH9, active compounds read low",0.756
same,normalized growth,"locus YIL147C, strain SLN1, active compounds read low",0.949
same,normalized growth,"locus YJL095W, strain BCK1, active compounds read low",0.69
same,normalized growth,"locus YJL128C, strain PBS2, active compounds read low",0.951
same,normalized growth,"locus YJL157C, strain FAR1, active compounds read low",0.852
same,normalized growth,"locus YJR016C, strain ILV3, active compounds read low",0.938
same,normalized growth,"locus YJR066W, strain TOR1 (second series), active compounds read low",0.745
same,normalized growth,"locus YJR066W, strain TOR1, active compounds read low",0.727
same,normalized growth,"locus YKL048C, strain ELM1, active compounds read low",0.966
same,normalized growth,"locus YKL067W, strain YNK1, active compounds read low",0.891
same,normalized growth,"locus YKL101W, strain HSL1, active compounds read low",0.92
same,normalized growth,"locus YKL193C, strain SDS22, active compounds read low",0.941
same,normalized growth,"locus YKL203C, strain TOR2, active compounds read low",0.85
same,normalized growth,"locus YLR113W, strain HOG1, active compounds read low",0.755 (active)
same,normalized growth,"locus YLR133W, strain CKI1, active compounds read low",0.884
same,normalized growth,"locus YLR403W, strain SFP1, active compounds read low",0.777
same,normalized growth,"locus YML070W, strain DAK1, active compounds read low",0.874
same,normalized growth,"locus YMR001C, strain CDC5, active compounds read low",0.946
same,normalized growth,"locus YMR205C, strain PFK2 (second series), active compounds read low",0.908
same,normalized growth,"locus YMR277W, strain FCP1, active compounds read low",0.949
same,normalized growth,"locus YNL006W, strain LST8, active compounds read low",0.97
same,normalized growth,"locus YNL020C, strain ARK1, active compounds read low",0.873
same,normalized growth,"locus YNL161W, strain CBK1, active compounds read low",0.951
same,normalized growth,"locus YNL183C, strain NPR1, active compounds read low",0.775
same,normalized growth,"locus YNL207W, strain RIO2, active compounds read low",0.936
same,normalized growth,"locus YNL222W, strain SSU72, active compounds read low",0.954
same,normalized growth,"locus YNL307C, strain MCK1 (second series), active compounds read low",0.832
same,normalized growth,"locus YOL078W, strain AVO1, active compounds read low",0.951
same,normalized growth,"locus YOL136C, strain PFK27, active compounds read low",0.864
same,normalized growth,"locus YOR061W, strain CKA2, active compounds read low",0.873
same,normalized growth,"locus YOR119C, strain RIO1, active compounds read low",0.894
same,normalized growth,"locus YOR231W, strain MKK1, active compounds read low",0.808
same,normalized growth,"locus YOR329C, strain SCD5, active compounds read low",0.956
same,normalized growth,"locus YPL031C, strain PHO85, active compounds read low",0.806
same,normalized growth,"locus YPL153C, strain RAD53, active compounds read low",0.846
same,normalized growth,"locus YPL204W, strain HRR25, active compounds read low",0.803
same,normalized growth,"locus YPL209C, strain IPL1, active compounds read low",0.956
same,normalized growth,"locus YPL256C, strain CLN2, active compounds read low",0.853 (active)
same,normalized growth,"locus YPR025C, strain CCL1, active compounds read low",0.955
same,normalized growth,"locus YPR106W, strain ISR1, active compounds read low",0.959
same,normalized growth,"locus YPR111W, strain DBF20, active compounds read low",0.96
same,normalized growth,"strain NNK1, active compounds read low",0.951
same,normalized growth,"strain TSCII, active compounds read low",0.938
